Assay results reported in PubChem BioAssay.
The source made the active and inactive calls.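 How the source made its calls, unless noted: active means inhibition at or above 50% at 10 µM; inactive means inhibition below 50%.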

Columns and labels:
[1] = inhibitors of TNFa-induced NFkB p65 translocation, primary screen, imaging, HUVEC, MLSMR starter and 10KST1 sets (AID 438;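 active means inhibition above 20% together with a positive visual image hit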;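 further: compound added about 3h40 before a 20 min TNFalpha stimulation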;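 on inhibition: signal is the nuclear over cytoplasmic p65 intensity ratio per well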); details: HUVEC TNFa-induced p65 nuclear translocation; cell count: measured here: nuclei count (cytotoxicity indicator), at 2.08 µM; inhibition: at 2 µM, stronger effect = higher value, 0% TNFa-plus-vehicle, 100% no-TNFa wells
[2] = reduction of polyQ htt aggregates in cells – imaging, exon1htt(103Q)mCFP cells, high-content imaging, primary screen (AID 483;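 active means visual image review flags a hit and inhibition of aggregation exceeds 20%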;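 further: compound exposure lasted 3 days before fixation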;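 on nuclei count: percent of the per-plate median nuclei count of sample wells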); details: exon1htt(103Q)mCFP cell line, aggregate imaging, at 2 µM; inhibition of aggregation: stronger effect = higher value; nuclei count: measured here: cell count, toxicity
[3] = endothelial E-selectin expression blockers – imaging, HUVEC, immunofluorescence, MLSMR starter and 10KST1 sets, primary screen (AID 487;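 active means visually confirmed hit in the image check and inhibition above 20%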;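 on inhibition: signal is fraction of cell area covered by stained E-selectin grains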;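 on nuclei count: 100% = median nuclei count of all wells on the same plate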); details: HUVEC TNFalpha-induced E-selectin immunofluorescence imaging, at 2 µM; inhibition: stronger effect = higher value; nuclei count: measured here: cell number, toxicity
[4] = target: Voltage-gated potassium channel subunit beta-2 (Rattus norvegicus) (UniProt P62483); assay: inhibitors of rat Kvbeta2 reductase activity – biochemical, NADPH fluorescence, primary screen (AID 622;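 active means fluorescence slope higher than the sample average by over 3 SD, cut at about -0.22 in these data, passing the limit was not always enough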;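 further: slope of raw intensity against log time taken from 70 to 1610 s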); details: recombinant KvBeta, 4-cyanobenzaldehyde reduction, at 10 µM, stronger effect = higher value
[5] = target: Voltage-gated potassium channel subunit beta-2 (Rattus norvegicus) (UniProt P62483); assay: enhancers of rat Kvbeta2 NADPH turnover – biochemical, NADPH fluorescence, primary screen (AID 623;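 active means NADPH fluorescence slope more negative than the mean of all samples by about 3 SD, 99.7% confidence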;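 further: fluorescence intensity change per second fitted from 20 to 320 s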); details: Recombinant KvBeta, NADPH fluorescence decrease slope, 10 min; at 10 µM; stronger effect = lower value
[6] = target: Alpha-2C adrenergic receptor (Homo sapiens) (UniProt P18825); assay: compounds altering alpha2C-coupled GIRK flux – cell-based, HEK293 alpha2C/GIRK1/2, thallium flux, primary screen (AID 624;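 active means fluorescence slope after compound addition differing from the mean of all screened samples at 99.7% confidence, in either direction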;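 further: slope of fluorescence ratio to pre-addition baseline per second over 15 to 24 s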); details: thallium flux BTC fluorescence, at 10 µM, actives lie on both sides
[7] = blockers of RIG-like receptor reporter activation – cell-based, Sendai virus stimulus, luciferase, 10K MLSCN set, TLR/RLR signaling modifier project, primary screen (AID 602276); details: HEK293 RL24 IRF3 luciferase reporter, at 10 µM, stronger effect = higher value;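 further: firefly luciferase from ISG56 promoter only with Renilla not read in this screen; 0% = Sendai virus plus DMSO and 100% = medium plus DMSO without virus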
[8] = TLR3 IRF3 reporter activation blockers – cell-based, poly I:C stimulus, luciferase, 10K MLSCN set, primary screen (AID 602277;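 active means inhibition of the reporter signal at or above 50%; inactive means inhibition below 50%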); details: HEK293-TLR3 RL24 IRF3 luciferase reporter, at 10 µM, stronger effect = higher value

Chain of Voltage-gated potassium channel subunit beta-2 (Rattus norvegicus) (P62483 whole entry, looked up): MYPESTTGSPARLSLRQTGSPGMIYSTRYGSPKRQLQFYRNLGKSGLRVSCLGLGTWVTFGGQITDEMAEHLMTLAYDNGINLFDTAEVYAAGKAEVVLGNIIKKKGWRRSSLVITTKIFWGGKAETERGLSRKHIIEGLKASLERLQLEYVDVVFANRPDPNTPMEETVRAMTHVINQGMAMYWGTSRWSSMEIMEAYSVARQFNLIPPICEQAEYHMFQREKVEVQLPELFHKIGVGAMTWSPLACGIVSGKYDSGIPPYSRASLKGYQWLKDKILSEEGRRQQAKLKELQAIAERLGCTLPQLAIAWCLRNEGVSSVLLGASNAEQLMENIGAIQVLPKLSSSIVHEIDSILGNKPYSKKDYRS
Chain of Alpha-2C adrenergic receptor (Homo sapiens) (P18825 whole entry, looked up): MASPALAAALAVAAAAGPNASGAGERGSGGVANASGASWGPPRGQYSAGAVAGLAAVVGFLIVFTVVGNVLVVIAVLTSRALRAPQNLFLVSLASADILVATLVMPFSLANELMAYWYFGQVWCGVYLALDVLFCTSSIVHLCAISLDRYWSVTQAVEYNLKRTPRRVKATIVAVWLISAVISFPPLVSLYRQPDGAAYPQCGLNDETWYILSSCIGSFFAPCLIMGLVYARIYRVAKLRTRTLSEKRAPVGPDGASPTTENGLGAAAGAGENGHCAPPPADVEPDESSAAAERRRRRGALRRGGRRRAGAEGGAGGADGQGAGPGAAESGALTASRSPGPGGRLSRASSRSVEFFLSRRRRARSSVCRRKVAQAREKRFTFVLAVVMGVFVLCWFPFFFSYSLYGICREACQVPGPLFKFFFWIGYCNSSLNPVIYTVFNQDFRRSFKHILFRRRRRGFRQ

Row | Compound | cell count [1] | inhibition [1] | inhibition of aggregation [2] | nuclei count [2] | inhibition [3] | nuclei count [3] | fluorescence slope [4] | NADPH fluorescence slope [5] | slope [6] | inhibition [7] | inhibition [8]
1 | COc1cccc(NC(=O)N2CCC(N3CCCCC3)CC2)c1 | 369 | 5.2% (inactive) | 7.2% (inactive) | 105% | -124% (inactive) | 119% | -0.582 (inactive) | 2.5e-05 (inactive) | 0.00728 (inactive) | 15.9% (inactive) | 26.1% (inactive)
2 | CCC(OC(=O)c1cccs1)C(=O)NCc1ccco1 (stereo not given) | 404 | 5.2% (inactive) | 10.4% (inactive) | 90.1% | -72.5% (inactive) | 118% | -0.44 (inactive) | -0.000112 (inactive) | 0.00455 (inactive) | 16.1% (inactive) | 25% (inactive)
3 | Cc1cc2ccccc2n1CCNC(=O)c1ccc(S(=O)(=O)N2CCOCC2)cc1 | 194 | 0.8% (inactive) | 14.3% (inactive) | 93.1% | -41.3% (inactive) | 101% | -0.603 (inactive) | -1.9e-05 (inactive) | 0.00522 (inactive) | 13.5% (inactive) | 30% (inactive)
4 | O=C(NCc1ccc2c(c1)OCO2)C1CCC(CNc2c(N3CCCCC3)c(=O)c2=O)CC1 (stereo not given) | 579 | 6.8% (inactive) | 2.3% (inactive) | 109% | 11.9% (inactive) | 104% | -0.595 (inactive) | -4.4e-05 (inactive) | 0.00656 (inactive) | 7.38% (inactive) | 24.7% (inactive)
5 | CC1(C)Cc2c(sc3c2c(=N)n(Cc2ccco2)c(=O)n3Cc2ccccc2)CO1 | 790 | -10.7% (inactive) | 12% (inactive) | 101% | -27.8% (inactive) | 112% | -0.587 (inactive) | 2.3e-06 (inactive) | 0.0065 (inactive) | 13.1% (inactive) | 23.7% (inactive)
6 | CCOC(=O)Cc1csc(NC(=O)CSc2nnc(-c3ccncc3)n2Cc2ccco2)n1 | 516 | -12.9% (inactive) | 14.5% (inactive) | 97.6% | -61.4% (inactive) | 122% | -0.595 (inactive) | -6.1e-05 (inactive) | 0.0058 (inactive) | 10.4% (inactive) | 10.6% (inactive)
7 | COCCn1c(=O)[nH]c2cc(C(=O)N3CCN(Cc4ccc5c(c4)OCO5)CC3)ccc2c1=O | 742 | -1.6% (inactive) | -2% (inactive) | 122% | -20.8% (inactive) | 115% | -0.643 (inactive) | -1.6e-05 (inactive) | 0.00392 (inactive) | 2.81% (inactive) | -1.78% (inactive)
8 | CCCCOC(=O)C1=C(C)Nc2ncnn2C1c1cccc(OC)c1OC (stereo not given) | 655 | 12.8% (inactive) | -20.9% (inactive) | 113% | -71.2% (inactive) | 111% | -0.403 (inactive) | -4e-05 (inactive) | 0.00417 (inactive) | 12.8% (inactive) | 9.22% (inactive)
9 | CC(C)CNS(=O)(=O)c1ccc(CCC(=O)NCc2ccco2)cc1 | 572 | 33.1% (active) | 7% (inactive) | 85% | -57.5% (inactive) | 137% | -0.511 (inactive) | 1.9e-05 (inactive) | 0.00549 (inactive) | 11.1% (inactive) | 14.7% (inactive)
10 | C/C(N)=C(/C#N)C(=O)COC(=O)c1cc(S(=O)(=O)N2CCCCC2)ccc1C | 508 | 7.7% (inactive) | -28.1% (inactive) | 104% | 12.6% (inactive) | 85.7% | -0.366 (inactive) | 1.2e-05 (inactive) | 0.00665 (inactive) | 7.49% (inactive) | 6.72% (inactive)
